Experimental findings from PubChem BioAssay (Tox21) are described below.

A short description of assay [1]: qHTS assay to identify small molecule agonists of the vitamin D receptor (VDR) signaling pathway - cell viability counter screen (AID 743224; active = well fitted curve in the direction sought with a large enough effect in the repeat runs; an effect the other way counts as inactive or inconclusive; note: series mostly up to about 63 µM; nearly all actives have a fitted effect of over 50% in size). Summed up: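 CellTiter-Glo viability readout on VDR-bla cells, measured after 16 h of compound treatment at 37C in the same wells.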
Assay [2] can be described thus: qHTS assay to identify small molecule antagonists of the vitamin D receptor (VDR) signaling pathway - cell viability counter screen (AID 743225; active = well fitted curve in the direction sought with a large enough effect in the repeat runs; an effect the other way counts as inactive or inconclusive; note: nearly all actives have a fitted effect of over 50% in size). The method in brief:
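Parallel cytotoxicity test: VDR-UAS-bla HEK 293T, 3 nM (final) 1-alpha,25-dihydroxyvitamin D3 with test compound, 16 h, 37C. Endpoint is CellTiter-Glo luminescence in the same wells.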

Assay [3] can be described thus: qHTS assay to identify small molecule agonists of the NFkB signaling pathway - cell viability counter screen (AID 1159515). Note: series mostly up to about 61 µM; nearly all actives have a fitted effect of over 55% in size. The method in brief: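 Tox21 library compounds were tested for cytotoxicity against NFkB-bla ME-180 cells during a 5 hr exposure at 37 C. CellTiter-Glo luminescence served as the viability read-out.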
Assay [4] can be described thus: qHTS assay to identify small molecule agonists of the endoplasmic reticulum stress response signaling pathway (AID 1159516; active = well fitted activation curve with a large enough effect in the signal ratio in the repeat runs, not every such curve was filed as active; the % refers to the signal ratio; note: potency is the fitted concentration of half-maximal effect). The method in brief: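 Fluorescence at 460 and 530 nm (405 nm excitation) reports beta-lactamase from an ER stress response element in HeLa cells treated 5 hr at 37 C.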
A short description of assay [5]: qHTS assay to identify small molecule agonists of the endoplasmic reticulum stress response signaling pathway - cell viability counter screen (AID 1159517). Note: series mostly up to about 61 µM; nearly all actives have a fitted effect of over 50% in size. Summed up:
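In parallel with the ESRE reporter read, cytotoxicity was scored by CellTiter-Glo luminescence (30 min, room temperature) on HeLa ESRE-bla cells dosed for 5 hr.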

The nature of assay [6]: qHTS assay to identify small molecule antagonists of the retinoid-related orphan receptor gamma (ROR-gamma) signaling pathway - cell viability counter screen (AID 1159520; active = well fitted curve in the direction sought with a large enough effect in the repeat runs; an effect the other way counts as inactive or inconclusive; note: nearly all actives have a fitted effect of over 50% in size). Summed up:
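Tet-on ROR gamma CHO cells were given compounds for 2 hr, then doxycycline hyclate at 1 uM final, and incubated 16 hr at 37 C. Viability was measured as ATP content by CellTiter-Glo luminescence.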

For assay [7], the target named is Nuclear receptor ROR-gamma (Homo sapiens) (UniProt P51449). As to the kind of experiment: qHTS assay to identify small molecule antagonists of the retinoid-related orphan receptor gamma (ROR-gamma) signaling pathway (AID 1159521; active = well fitted curve in the direction sought with a large enough effect in the repeat runs; an effect the other way counts as inactive or inconclusive). The method in brief: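 Decreased RORE-driven luciferase luminescence indicates antagonism. Tet-on RORγ CHO cells received compound, then 1 uM final doxycycline 2 h later; signal read after 16 h incubation.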

A short description of assay [8]: qHTS assay to identify small molecule agonists of the AP-1 signaling pathway - cell viability counter screen (AID 1159525). Note: nearly all actives have a fitted effect of over 55% in size. The method in brief: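 Same-well cytotoxicity counter screen of the Tox21 10K library in ME-180 cells. The readout is ATP-dependent luminescence after 5 h compound treatment. Data are normalised to DMSO and tetra n-octyl ammonium bromide controls.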

A short description of assay [9]: qHTS assay to identify small molecule agonists of the AP-1 signaling pathway (AID 1159526).
The target in assay [10] is Retinoic acid receptor RXR-alpha (Homo sapiens) (UniProt P19793). The experiment in a line: qHTS assay to identify small molecule agonists of the RXR signaling pathway (AID 1159527). Note: nearly all actives have a fitted effect of over 35% in size. Note: potency is the fitted concentration of half-maximal effect. The method in brief:
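16 hr incubation of compound-treated RXR-alpha-UAS-bla HEK 293T cells (2% charcoal-stripped FBS, 37 C) preceded a 2 hr room-temperature LiveBLAzer FRET substrate step and blue/green fluorescence measurement.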

Results filed as inconclusive are left out. The source made the active and inactive calls. Unless noted, calls come from the whole dose curve.

Retinoic acid receptor RXR-alpha (Homo sapiens), sequence (P19793 whole entry, looked up): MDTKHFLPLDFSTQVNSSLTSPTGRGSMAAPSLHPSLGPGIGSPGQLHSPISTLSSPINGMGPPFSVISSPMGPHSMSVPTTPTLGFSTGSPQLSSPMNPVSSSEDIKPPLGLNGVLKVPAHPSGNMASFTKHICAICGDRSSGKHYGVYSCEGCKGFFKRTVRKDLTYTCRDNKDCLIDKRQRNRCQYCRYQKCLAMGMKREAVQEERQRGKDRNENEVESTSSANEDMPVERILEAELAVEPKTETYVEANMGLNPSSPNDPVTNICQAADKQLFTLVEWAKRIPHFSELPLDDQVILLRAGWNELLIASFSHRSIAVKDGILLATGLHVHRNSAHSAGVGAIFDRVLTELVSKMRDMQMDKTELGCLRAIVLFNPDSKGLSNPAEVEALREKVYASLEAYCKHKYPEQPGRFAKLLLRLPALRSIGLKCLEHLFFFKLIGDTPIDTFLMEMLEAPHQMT

For the compound `CC(C)(C)OOC(C)(C)CCC(C)(C)OOC(C)(C)C`, the Potency entry in [1], in assay [2], in [3], in [4], in assay [5] and in assay [6] was “inactive” in each case. The Potency result in assay [7], in assay [8], in assay [9] and in [10] was “inactive” in each case.
On to `CC(C)c1ccc(NC(=O)N(C)C)cc1`, for which the Potency entry in assay [1], in assay [3], in assay [4], in assay [5], in assay [6] and in assay [7] was “inactive” in each case. Also, the Potency result in assay [8], in [9] and in assay [10] was “inactive” each time.
Turning to `O=S(=O)(Cl)Cl`, the Potency result in [3], in assay [4], in [5], in assay [6], in [7] and in [8] was “inactive” throughout. Further, the Potency result in assay [9] and in assay [10] was “inactive” in each case.
Consider `OCCCl`, for which the Potency result in [1], in [2], in assay [3], in assay [4], in assay [5] and in assay [6] was “inactive” throughout. The Potency result in [7], in assay [8] and in assay [9] was “inactive” each time. In assay [10], the Potency is 19.5 µM (active).
With `c1ccc2c(c1)-c1cccc3cccc-2c13`, the Potency entry in [1], in [3], in assay [5], in assay [6], in assay [7] and in assay [8] was “inactive” throughout. Also, the Potency entry in assay [9] and in [10] was “inactive” in each case. In assay [4], the Potency was 49 µM (active).
Regarding `CCc1cnc(C2=NC(C)(C(C)C)C(=O)N2)c(C(=O)O)c1` (stereo unspecified), the Potency result in [3], in [4], in assay [5], in [6], in assay [7] and in [8] was “inactive” each time. The Potency result in assay [9] and in assay [10] was “inactive” in each case.
As to `O=CC=O`, the Potency entry in assay [1], in assay [3], in assay [4], in [5], in assay [6] and in [7] was “inactive” in each case. In addition, the Potency result in [8], in assay [9] and in assay [10] was “inactive” throughout.
With `O=C(O)C(F)(F)C(F)(F)C(F)(F)C(F)(F)C(F)(F)C(F)(F)C(F)(F)C(F)(F)F`, the Potency entry in assay [1], in assay [3], in assay [4], in [5], in assay [6] and in [7] was “inactive” throughout. The Potency result in [8] and in [9] was “inactive” each time. Further, in [10], the Potency was 21.9 µM (active).
`C1CCNCC1`: the Potency entry in assay [1], in [2], in assay [3], in assay [4], in [5] and in [6] was “inactive” each time. Besides, the Potency result in assay [7], in assay [8], in assay [9] and in assay [10] was “inactive” throughout.
As to `CN1C(=O)CN=C(c2ccccc2)c2cc([N+](=O)[O-])ccc21`, the Potency result in assay [1], in assay [2], in assay [3], in assay [4], in assay [5] and in [6] was “inactive” throughout. In addition, the Potency result in [7], in assay [8], in [9] and in [10] was “inactive” each time.
Consider `CON(C)C(=O)Nc1ccc(Cl)cc1`, for which the Potency entry in assay [1], in [3], in [4], in assay [5], in assay [6] and in assay [7] was “inactive” in each case. For the same compound, the Potency result in assay [8], in assay [9] and in assay [10] was “inactive” each time.
Regarding `CCC(C)Cl` (stereo unspecified), the Potency result in [1], in assay [2], in [3], in assay [4], in [5] and in assay [6] was “inactive” throughout. Further, the Potency entry in assay [7], in [8], in assay [9] and in [10] was “inactive” in each case.
In the case of `CCOc1cccc(C2(N3CCN(c4ccccc4)CC3)CCC(C)CC2)c1` (stereo unspecified), the Potency result in [1], in assay [2], in assay [3], in [4], in [5] and in assay [6] was “inactive” in each case. The Potency entry in [7], in assay [8], in assay [9] and in [10] was “inactive” in each case.
For the compound `CCOC(=O)c1cncn1C(C)c1ccccc1` (stereo unspecified), the Potency entry in assay [3], in [4], in assay [5], in assay [6], in assay [7] and in assay [8] was “inactive” throughout. For the same compound, the Potency result in assay [9] and in [10] was “inactive” in each case.
In the case of `O=C1CC[C@@]2(O)[C@H]3Cc4ccc(O)c5c4[C@@]2(CCN3CC2CC2)[C@H]1O5`, the Potency entry in assay [3], in [4], in assay [5], in assay [6], in assay [7] and in assay [8] was “inactive” each time. Besides, the Potency result in assay [9] and in [10] was “inactive” each time.
Regarding `COc1cc(C[C@@H](C)N)c(OC)cc1Br`, the Potency result in assay [1], in assay [3], in [4], in assay [5], in [6] and in assay [7] was “inactive” in each case. Moreover, the Potency result in assay [8], in assay [9] and in assay [10] was “inactive” throughout.
As to `CC(C)(C#N)C(C)(C)C#N`, the Potency entry in assay [1], in assay [2], in [3], in assay [4], in assay [5] and in assay [6] was “inactive” in each case. Also, the Potency entry in assay [7], in [8], in assay [9] and in assay [10] was “inactive” throughout.
Consider `CN(C)N`, for which the Potency result in assay [1], in assay [2], in [3], in assay [4], in [5] and in assay [6] was “inactive” in each case. In addition, the Potency result in assay [7], in [8], in assay [9] and in [10] was “inactive” each time.
For the compound `COCc1cnc(C2=NC(C)(C(C)C)C(=O)N2)c(C(=O)O)c1` (stereo unspecified), the Potency result in assay [3], in assay [4], in assay [5], in assay [6], in [7] and in [8] was “inactive” each time. Also, the Potency entry in assay [9] and in assay [10] was “inactive” in each case.
For `C=CC(=O)OCC`, the Potency result in assay [3], in assay [4], in assay [5], in [6], in assay [7] and in [8] was “inactive” in each case. Further, the Potency entry in assay [9] and in assay [10] was “inactive” throughout.
With `ClCc1ccccc1Cl`, the Potency result in assay [1], in [3], in assay [4], in [5], in assay [6] and in assay [7] was “inactive” throughout. Besides, the Potency result in [8], in assay [9] and in assay [10] was “inactive” in each case.
For the compound `CCCCCl`, the Potency result in [1], in assay [2], in [3], in assay [4], in [5] and in [6] was “inactive” throughout. For the same compound, the Potency result in [7], in [8], in [9] and in assay [10] was “inactive” each time.
Take `C=C(C)C(=O)OCCCCOC(=O)C(=C)C`: the Potency result in assay [1], in assay [3], in assay [4], in assay [5], in assay [6] and in assay [7] was “inactive” throughout. Besides, the Potency result in assay [8], in assay [9] and in [10] was “inactive” in each case.
Turning to `CCCN(CCC)C(=O)Cc1c(-c2ccc(Cl)cc2)nc2ccc(Cl)cn12`, the Potency result in assay [1], in assay [3], in assay [4], in assay [5], in assay [6] and in assay [7] was “inactive” each time. The Potency result in [8], in assay [9] and in assay [10] was “inactive” in each case.
For the compound `CCSCc1ccccc1OC(=O)NC`, the Potency result in assay [1], in assay [3], in assay [4], in assay [5], in [6] and in [7] was “inactive” each time. The Potency result in assay [8], in [9] and in [10] was “inactive” throughout.
On to `O=C(Cl)OCCOCCOC(=O)Cl`, for which the Potency entry in assay [3], in assay [4], in assay [5], in assay [6], in [7] and in assay [8] was “inactive” each time. Further, in [9], the Potency result is “inactive”. The Potency in assay [10] is 2.19 µM (active).
